Where “and” joins values, the source holds several entries; their conditions need not be identical. Identical values can stand only once. Inconclusive results are not listed. A call without a number means that no potency is given here. More than one record can exist for a structure, and the calls need not agree. Calls of active or inactive are those of the source. The call rests on the fitted dose curve; in most records, active means well fitted activation curve with a large enough effect in the repeat runs; inconclusive means weak or mixed curves; inactive means flat fitted curve, though single readings scatter.
Potency means the concentration at half of the fitted maximal effect.

A short description of this assay: A CellTox Green Cytotoxicity Assay to monitor cytotoxicity in HepG2 cells - 8 hour (AID 1224890). Further: nearly all actives have a fitted effect of over 45% in size. As to conditions: CellTox Green fluorescence; series mostly up to 76.8 µM. Summed up: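 Nonlytic assay: viable cells exclude the dye, so fluorescence scales with cell death. HepG2 at 600 cells/well, compounds added after 5 h, signal read across 40 h.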
With `NC(CSCC(=O)O)C(=O)O` (stereo not given), the Potency entry was “inactive”. As for `O=C(O)CNC(=O)c1ccc([N+](=O)[O-])cc1`, the entry is “inactive”. As for `N=C(N)c1ccc(OCCCOc2ccc(C(=N)N)cc2)cc1`, the entry is “inactive”. For `CCCCCCCCCCCCCCCCC`, the Potency result was “inactive”.

`CN(C)CCCNCCCN(C)C`: the Potency result is “inactive”. In the case of `COc1ccc2c(c1)c(CC(=O)OCC(=O)O)c(C)n2C(=O)c1ccc(Cl)cc1`, the Potency result was “inactive”.

For `CCCCOCCOCCOCCCC`, the Potency result is “inactive”. As for `COC(C)(C)CCCC(C)CC=O` (stereo not given), the Potency result was “inactive”. As for `CCCN1CCCC[C@H]1C(=O)Nc1c(C)cccc1C`, the entry is “inactive”; as for `O=C(O)CCCl`, “inactive”; as for `COc1nc(N)nc2c1ncn2[C@@H]1O[C@H](CO)[C@@H](O)[C@@H]1O`, “inactive”.

Turning to `C1OCOCO1`, the Potency entry was “inactive”. As for `Cc1cc2c(cc1S(N)(=O)=O)S(=O)(=O)CCC2`, the entry is “inactive”; as for `O=c1n(CCO)c(=O)n(CCO)c(=O)n1CCO`, “inactive and 38.9 µM (active)”; as for `CCCCCCCCCCCCN(CCCCCCCCCCCC)CCCCCCCCCCCC`, “inactive”. In the case of `CCS(=O)(=O)c1ccc(OC)c(C(=O)OC)c1` it was “inactive”. In the case of `N=C(N)c1ccccc1` it was “inactive”; in that of `CN1C(=O)N(C)C(O)C1O` (stereo not given), “inactive”; in that of `CC(C)NC(=O)NC(C)C`, “inactive”. In the case of `Brc1c(NC2=NCCN2)ccc2nccnc12`, the Potency result was “inactive”. In the case of `CN(C(=O)c1c(O)c2ccccc2n(C)c1=O)c1ccccc1` it was “inactive”; in that of `CC(C)NCCCC1(C(N)=O)c2ccccc2-c2ccccc21`, “inactive”. As for `C=C(C)C(=O)OCCCCCCCC(C)C`, the entry is “inactive”; as for `CC(NC(CCc1ccccc1)C(=O)O)C(=O)N1C(=O)N(C)CC1C(=O)O` (stereo not given), “inactive”.

With `CCOC(=O)[C@H](CCc1ccccc1)N[C@@H](C)C(=O)N1[C@H](C(=O)O)C[C@@H]2CCC[C@@H]21`, the Potency entry was “inactive”. As for `O=Cc1cccc([N+](=O)[O-])c1`, the entry is “inactive”; as for `CC/C=C\CC/C=C/C(OCC)OCC`, “inactive”; as for `CCCCCSCCCCC`, “inactive”. With `CCOC(=O)CC(C)=O`, the Potency entry is “inactive”.

Regarding `Cn1cc(S(C)=O)c(=O)c2ccc(F)cc21` (stereo not given), the Potency entry is “inactive”. Turning to `CC(C)CCCC(C)N` (stereo not given), the Potency result is “inactive”. In the case of `COC(=O)c1ccc(C)cc1C1=NC(C)(C(C)C)C(=O)N1` (stereo not given) it was “inactive”; in that of `CC(C)(O)C(=O)c1ccccc1`, “inactive”; in that of `N#Cc1ccc(C2CCCc3cncn32)cc1` (stereo not given), “inactive”.

Regarding `C[C@@H]1CCN(C(=O)[C@H](CCCN=C(N)N)NS(=O)(=O)c2cccc3c2NC[C@H](C)C3)[C@@H](C(=O)O)C1`, the Potency entry is “inactive”.

(Values after PubChem BioAssay (Tox21).)
